Sampled rows, rich in hits. Any-hit rate of the full collection: about 11%.
JMJD2A Tudor inh = JMJD2A Tudor domain (human) inhibition. O75164. AID 504339. AlphaScreen JMJD2A-Tudor / H3K4me3 peptide binding. Potency, µM (series often up to 114 µM), for inactives: top-dose activity change, negative = inhibition, usual class: inhibitors. actives 4.4% (n = 390,000); further: on the % scale 0 is the no-effect control and ±100 the full control effect; nearly all actives have a fitted effect of over 50% in size
Target sequence (O75164 whole entry, looked up, the tested form may be a part): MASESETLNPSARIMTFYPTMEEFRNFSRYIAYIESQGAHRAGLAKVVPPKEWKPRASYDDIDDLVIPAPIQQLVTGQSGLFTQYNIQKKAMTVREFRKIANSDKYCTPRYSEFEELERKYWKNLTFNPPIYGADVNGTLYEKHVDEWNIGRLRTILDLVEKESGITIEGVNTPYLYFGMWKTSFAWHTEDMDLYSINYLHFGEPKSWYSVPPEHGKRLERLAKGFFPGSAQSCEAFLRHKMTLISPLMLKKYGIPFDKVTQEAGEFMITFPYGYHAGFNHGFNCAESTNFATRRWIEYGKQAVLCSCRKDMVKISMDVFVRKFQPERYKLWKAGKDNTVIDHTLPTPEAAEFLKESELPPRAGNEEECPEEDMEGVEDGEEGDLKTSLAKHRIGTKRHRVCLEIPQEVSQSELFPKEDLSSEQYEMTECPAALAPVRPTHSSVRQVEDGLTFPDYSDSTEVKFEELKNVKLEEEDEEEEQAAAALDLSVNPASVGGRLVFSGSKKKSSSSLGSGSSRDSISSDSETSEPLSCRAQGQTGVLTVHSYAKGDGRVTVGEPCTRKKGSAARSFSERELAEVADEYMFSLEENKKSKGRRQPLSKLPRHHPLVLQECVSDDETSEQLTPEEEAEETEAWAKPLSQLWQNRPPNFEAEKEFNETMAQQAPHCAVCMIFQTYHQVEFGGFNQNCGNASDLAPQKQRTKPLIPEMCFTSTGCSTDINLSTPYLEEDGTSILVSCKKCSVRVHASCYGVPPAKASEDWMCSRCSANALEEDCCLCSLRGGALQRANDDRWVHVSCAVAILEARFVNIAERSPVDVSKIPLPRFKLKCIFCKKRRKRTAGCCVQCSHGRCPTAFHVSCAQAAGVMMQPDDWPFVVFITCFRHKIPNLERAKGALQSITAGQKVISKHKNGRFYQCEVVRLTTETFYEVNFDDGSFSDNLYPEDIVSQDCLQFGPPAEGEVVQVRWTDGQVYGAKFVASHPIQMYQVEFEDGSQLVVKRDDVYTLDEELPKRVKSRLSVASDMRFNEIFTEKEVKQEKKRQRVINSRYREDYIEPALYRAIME
BAZ2B inh = inhibitors of human BAZ2B bromodomain; AlphaScreen BAZ2B-H3K14Ac peptide displacement; Potency, µM (doses to about 114 µM), for inactives: at the top dose activity change, negative = inhibition, hits mostly inhibitors; actives 4.4% (n = 360,000); further: on the % scale 0 is the no-effect control and ±100 the full control effect; nearly all actives have a fitted effect of over 60% in size
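AlphaScreen luminescence quantifies BAZ2B engagement of H3K14Ac peptide; the protein and biotinylated peptide are both at 50 nM final, buffer PBS pH 7.4 with 0.01% Tween-20, all steps at room temperature.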
G9a block = G9a (human) methyltransferase inhibition; actives 8.8% (n = 350,000); G9a H3K9 monomethylation, AlphaScreen, 2 h; Potency, µM (doses to about 102 µM), for the others: at the top dose activity, negative = inhibition, hits mostly inhibitors; Q96KQ7; further: on the % scale 0 is the no-effect control and ±100 the full control effect; nearly all actives have a fitted effect of over 75% in size
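AlphaScreen detection with an anti-monomethyl H3K9 antibody quantified product after a 2 h room-temperature reaction containing 500 nM biotinylated H3K9 peptide, 20 µM SAM and 20 nM enzyme, which had been preincubated 15 min with compound.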
L3MBTL1 inh = L3MBTL1 (human) inhibition | AlphaScreen L3MBTL1–H3K9me1 peptide binding | actives 0.66% (n = 230,000) | Q9Y468 | Potency, µM (highest dose often 57.1 µM), for inactives: at the highest dose activity, negative = inhibition, most hits filed as inhibitors; further: on the % scale 0 is the no-effect control and ±100 the full control effect; nearly all actives have a fitted effect of over 60% in size
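Read-out is AlphaScreen signal from streptavidin donor and nickel chelate acceptor beads (10 ug/mL final each) bridging L3MBTL1 (50 nM) and biotinylated K9-monomethylated H3(1-15) peptide (75 nM), after 30 min compound exposure at room temperature.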
HP1b binding inh = blocks HP1-beta chromodomain binding to methylated histone tails | actives 0.56% (n = 390,000) | AID 540317 | AlphaScreen HP1-beta / biotin-H3K9me3 peptide binding | Potency, µM (titrated, usually from 114 µM), inactives show top-dose activity change, negative = inhibition, hits mostly inhibitors; further: nearly all actives have a fitted effect of over 70% in size
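HP1-beta protein (50 nM final) preincubated 30 min at room temperature with biotinylated H3(1-18)K9me3 peptide (50 nM) in PBS pH 7.4, 0.01% Tween-20, then compound added for 30 min. AlphaScreen streptavidin donor/nickel chelate acceptor beads (10 ug/mL final), 30 min dark, luminescence read.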
* marks the source's active call; other numbers are inactive results; ? = inconclusive; . = no result given; ! = not confirmed by another sample; [ ] = another dose, or the depositor's remark. The call rests on the fitted dose curve; in most records, active means well fitted inhibition curve with a large enough effect; inconclusive means small, poorly fitted or top-dose-only effect; inactive means no such curve, though single readings can be large or run the other way. Potency means the concentration at half of the fitted maximal effect.

SMILES	JMJD2A Tudor inh	BAZ2B inh	G9a block	L3MBTL1 inh	HP1b binding inh
COc1ccc(N/C(=C(/C(Cl)=C(Cl)Cl)[N+](=O)[O-])n2nnc3ccccc32)cc1	.	50.1µM*	11.2µM*	.	.
C[n+]1ccc(C(=O)NCCC[N+](C)(C)C)cc1/C=N/O	-11.5%[57.1 µM]	-13.0%	-1.8%	8.2%	48.5%
Cc1ccn2c(c1)nc(=O)c1cc(S(=O)(=O)N3CCC(C)CC3)c(Cl)cc12	-15.3%	-13.7%	2.6%[59 µM]	.	40.0%
CCc1ccc(NC(=O)CSc2nc3ccccc3nc2N2CCCC2)cc1	47.2%	41.7%	102.1%	49.9%	162.0%
CCCCOc1ccc(C(=O)Nc2cccc(-c3nc4cccnc4s3)c2)cc1	-11.6%	-2.2%	-22.3%[59 µM]	.	5.7%
CCCCCc1cc(=O)oc2c(C(CCN3CCCC(C)C3)c3ccc(N(C)C)cc3)c(OC)cc(OC)c12 (configuration not stated)	25.1µM*	11.2µM*	-7.8%[12.7 µM]	.	25.1µM*
Cc1ccc(OCCSc2nc3ccc(NC(=O)c4ccco4)cc3s2)cc1	-7.9%	-7.0%	-14.6%[59 µM]	.	16.8%
Cc1ccc(C(=O)c2cn(CC(=O)Nc3ccc4c(c3)OCCO4)c3nc(C)ccc3c2=O)cc1	-25.2%	6.7%[57.1 µM]	-34.4%[59 µM]	.	8.1%
COC(=O)c1sccc1NC(=O)CC1C(=O)NCCN1C(=O)Nc1cc(Cl)ccc1OC (configuration not stated)	-15.4%	-20.4%	?	-11.0%	30.7%
O=C(CSc1nccn1-c1ccc(Cl)cc1)N1CCCc2ccccc21	?	35.5µM*	50.1µM*	-20.4%	?
O=C(O)CCNC(=O)/C(=C/C=C/c1ccccc1)NC(=O)c1ccccc1	-18.0%	-3.5%	39.8µM*	.	18.5%
CCOC(=O)C1CCN(C(=O)c2cc(COc3ccc(OC)c4ccccc34)on2)CC1	-16.3%	?	44.7µM*	.	-18.3%
COc1ccccc1/C=C/C=N/n1c(C)nnc1C	-10.7%	-13.9%	?	4.0%	14.9%
NS(=O)(=O)c1ccc(NNC(=O)c2ccccc2)cc1	-3.0%	6.6%	.	.	35.5%
Cc1ccc(OCc2n[nH]c(=S)n2-c2ccccc2)cc1C	-17.4%	-10.4%	.	-1.1%	8.6%
C#CCOCCOCCOCCNc1nc(N2CCN(C(=O)[C@H](C)n3cc(CCCN=C(N)N)nn3)CC2)nc(N2CCN(C(=O)[C@H](Cc3ccc(O)cc3)n3cc(CCO)nn3)CC2)n1	.	?	31.6µM*	2.2%	.
NNc1nc2ccc(Cl)cc2s1	79.4µM*	50.1µM*	56.2µM*	-4.3%	-20.0%
COc1cccc(CN2CCNC(=O)C2CC(=O)NCCCN2CCCC2=O)c1 (configuration not stated)	-11.7%	17.0%	.	.	53.9%
COc1ccc(N2CCN(C(=O)c3oc4ccccc4c3C)CC2)cc1	39.8µM*	.	35.5µM*	-8.0%	?
CCN(CC)CCN(C(=O)CCS(=O)(=O)c1ccccc1)c1nc2cc(OC)c(OC)cc2s1	-8.8%	-19.0%	17.8µM*	.	36.3%
COc1ccc(NC(=S)N2CCCN(Cc3cccc(Cl)c3)C2)cc1	?	?	12.1%[59 µM]	.	3.8%
CCOc1ccccc1N1CC(c2nc3ccccc3n2CCCOc2ccccc2)CC1=O (configuration not stated)	-20.1%	-20.4%	-0.9%[59 µM]	.	37.1%
CC1=C(C(=O)Nc2ccccc2)C(c2ccc(O)cc2)n2nc(-c3ccc(Cl)cc3)nc2N1 (configuration not stated)	-14.4%	?	16.1%[59 µM]	.	32.2%
Cc1cccc(NC(=O)CSCC(=O)Nc2cc(Cl)ccc2N2CCN(C)CC2)c1	-15.2%	-13.6%	79.4µM*	.	30.7%
COC(=O)c1ccc(NC(=O)C2CCN(C(=O)c3cc(OC)c(OC)c(OC)c3)CC2)cc1	44.7µM*	-30.9%	10µM*	.	12.0%
SMILES	JMJD2A Tudor inh	BAZ2B inh	G9a block	L3MBTL1 inh	HP1b binding inh
O=C(CNCc1ccccn1)N1CCc2ccccc2C1	?	3.98µM*	-106.6%[59 µM]	.	8.7%
Cc1c(C(=O)N(Cc2ccccc2F)C2CCS(=O)(=O)C2)oc2ccc(F)cc12 (configuration not stated)	-25.3%	-2.4%	-3.2%[59 µM]	.	43.5%
O=C(CC1C(=O)NCCN1Cc1cccc(Oc2ccccc2)c1)NCCCn1cccn1 (configuration not stated)	-25.1%	-22.0%	50.1µM*	-7.8%	9.4%
O=[N+]([O-])c1ccccc1S(=O)(=O)N1CCN(c2ccccc2)CC1	?	?	2.6%	-28.5%	5.0%
COc1ccc(CC(CC(=O)O)C(=O)NCc2ccccc2)cc1 (configuration not stated)	-9.9%	-29.9%	56.2µM*	4.7%	27.2%
CCOC(=O)[C@H](CCc1ccccc1)N[C@@H](C)C(=O)N1CCC[C@H]1C(=O)O	50.1µM*!	-6.5%	-15.0%	8.3%	23.4%
CNCCCNC(=O)c1ccc(/C=N/O)nc1	20µM*	22.4µM*	?	.	17.5%
Cc1c(C)c2c(OCC(=O)NCC(=O)NCC(=O)O)cc3c(c2oc1=O)CCC(C)(C)O3	20µM*	2.4%	18.5%	.	17.1%
Cc1sc2ncnc(Nc3ccc(N4CCOCC4)cc3)c2c1-c1ccccc1	35.5µM*	?	28.2µM*	-0.6%	-18.0%
COc1ccc(-c2nc3sc(CCNC(=O)c4ccc(Br)o4)c(C)n3n2)cc1	-18.5%	-23.5%	-1.5%[59 µM]	.	27.4%
COc1ccccc1N1CCN(/N=C/C=C/c2ccccc2[N+](=O)[O-])CC1	20µM*	11.2µM*	11.2µM*	?	?
Cn1c2c(c(=O)[nH]c1=O)C(c1cccc(O)c1)C1=C(N2)c2ccccc2C1=O (configuration not stated)	-34.0%	?	31.6µM*	-4.3%	-13.3%
Cc1ccc(C)c(N2CCN(c3nc4ccc(Cl)cc4n4cnnc34)CC2)c1	-3.7%	-0.5%	-4.1%[59 µM]	.	22.9%
O=C(O)COc1ccccc1/C=C1\SC(=O)N(Cc2ccc(F)cc2)C1=O	-18.1%	-27.8%	-26.9%	-4.0%	24.9%
O=C(c1ccc2c(c1)N(Cc1ccc(Cl)cc1)C(=O)c1ccccc1S2(=O)=O)N1CCCC1	-23.9%	-19.8%	-33.5%[59 µM]	.	27.3%
COc1ccc(-c2nnc(SCCOc3ccccc3C)o2)cc1OC	-3.6%	0.3%	-35.1%[59 µM]	.	49.0%
CCn1c(SCC(=O)N2CCOCC2)nc2oc3c(Cl)cc(Cl)cc3c(=O)c2c1=O	.	?	39.8µM*	-0.5%	.
CC1CC(C)(C)NC(=S)N1CCCC(=O)N1CCN(c2ccccc2F)CC1 (configuration not stated)	-22.0%	-17.3%	0.2%[59 µM]	-2.8%	-1.8%
COc1cc(Cl)ccc1NC(=O)COc1ccccc1C(=O)N1CCN(c2ccc(O)cc2)CC1	?	-6.3%	10µM*	-16.8%	?
O=c1c(N2CCc3ccccc3C2)csc2ccccc12	-34.2%	-34.6%	-35.5%[59 µM]	.	18.2%[57 µM]
Cc1ccccc1NC(=S)C1=C(O)c2sccc2N(C)S1(=O)=O	?	?	22.4µM*	.	2.1%
Cc1sc(/C=C2\C(=O)ON=C2c2ccccc2)cc1Br	.	-7.8%	13.0%[59 µM]	8.4%	.

High-throughput results deposited in PubChem BioAssay by National Center for Advancing Translational Sciences (NCATS).
